Gli-Sufu block – antagonists of Gli-Sufu signaling | Sufu-KO-LIGHT fibroblasts, Gli luciferase reporter luminescence | inhibition, % at 5 µM | hit rate 0.74% among 340,000 | AID 588413;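 active = inhibition above about 55%, limit read from the data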;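 note: 0% = DMSO-treated cells and 100% = wells with medium but no cells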
Shn3 3UTR inh – reduces Shn3 3'UTR luciferase signal in osteoblasts | Clone20 osteoblast Shn3 3'UTR firefly luciferase, 24 h | inhibition, % at 12.5 µM | hit rate 0.52% among 360,000 | AID 588674;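 active = mean inhibition of at least 75% with every replicate also reaching 75%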;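 note: 0% = median of neutral control wells and 100% = pilot-screen positive control compound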
NR5A2 inv ag – suppresses constitutive activity of human LRH-1; HEK293T StAR-luciferase reporter, LRH-1 transfected, 24 h; inhibition, % at 3.6 µM; hit rate 0.13% among 360,000;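 active = inhibition above the mean inhibition of all tested compounds plus 3 SD, cut at about 73% in these data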;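 note: 0% = DMSO wells and 100% = reporter-only cells lacking LRH-1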
Target sequence (O00482 whole entry, looked up): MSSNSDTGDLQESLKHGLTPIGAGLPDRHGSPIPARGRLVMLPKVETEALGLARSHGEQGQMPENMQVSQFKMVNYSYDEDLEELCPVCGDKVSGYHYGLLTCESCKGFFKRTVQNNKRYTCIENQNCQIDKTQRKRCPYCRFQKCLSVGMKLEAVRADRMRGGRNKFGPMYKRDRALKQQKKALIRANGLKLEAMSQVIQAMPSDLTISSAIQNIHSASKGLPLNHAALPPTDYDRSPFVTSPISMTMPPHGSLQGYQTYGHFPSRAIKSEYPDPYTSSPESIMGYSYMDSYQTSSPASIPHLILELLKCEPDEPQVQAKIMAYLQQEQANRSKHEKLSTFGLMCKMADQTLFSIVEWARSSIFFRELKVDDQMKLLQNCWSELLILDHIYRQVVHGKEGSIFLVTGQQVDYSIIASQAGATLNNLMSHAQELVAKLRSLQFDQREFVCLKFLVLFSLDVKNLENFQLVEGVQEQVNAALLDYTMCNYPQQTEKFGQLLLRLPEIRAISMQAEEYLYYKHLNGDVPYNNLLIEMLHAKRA
SRC3 inh – inhibits human SRC3 coactivator; HEK293 GAL4-SRC3 luciferase reporter, luminescence; hit rate 0.17% among 360,000; inhibition, % at 3.6 µM; Q9Y6Q9;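 active = inhibition above a per-campaign cutoff, the mean of all compounds plus 3 SD, cut at about 60% in these data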;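 note: 0% = DMSO-treated cells and 100% = gossypol-treated cells at 36 µM; higher means less SRC3-driven luciferase light from the GAL4 reporter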
SRC1 inh – inhibits human SRC1 coactivator; Q15788; AID 588354; HEK293 GAL4-SRC1 luciferase reporter, luminescence; hit rate 0.12% among 360,000; inhibition, % at 3.6 µM;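 active = inhibition above the campaign mean plus 3 SD, with each screening campaign given its own cutoff, cut at about 60% in these data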;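 note: 0% = DMSO treated cells and 100% = gossypol at 36 µM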
SRC2 inh – human SRC2 (NCOA2) inhibition; Q15596; inhibition, % at 9 µM; HEK293 GAL4-SRC2 luciferase reporter, luminescence; hit rate 0.17% among 370,000;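 active = inhibition above the mean inhibition of all tested compounds plus 3 SD, set per campaign, cut at about 52% in these data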;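 note: 0% = DMSO treated cells and 100% = cells given Gossypol at 36 µM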
Gli antag conf – confirmation of Gli-SUFU pathway antagonists; shares compounds with Gli-Sufu block; Sufu-KO-LIGHT cells, Gli luciferase reporter, luminescence; inhibition, % at 5 µM; hit rate 40% among 2,500; AID 602428;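 active = mean inhibition at 5 µM reaching about 45%, limit read from the data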;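 note: plate controls were DMSO-treated cells for no effect and wells lacking cells for full effect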
Gli cytotox – counter-screen for Gli-SUFU antagonists: cytotoxicity; shares compounds with Gli-Sufu block; Sufu-KO-LIGHT cells cytotoxicity, ATP luminescence; cytotoxicity, % at 5 µM; hit rate 32% among 2,500; AID 651994;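 active = mean cytotoxicity at 5 µM above about 25%, limit read from the data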;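 note: cells exposed to compound overnight for roughly 16 to 18 hours; plate controls were DMSO wells with cells for no effect and medium without cells for full effect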
Wnt3a counter – Wnt3a reporter inhibition counter-screen | AID 651995 | shares compounds with Gli-Sufu block | hit rate 20% among 2,500 | Wnt-LIGHT cells, Wnt3a-driven luciferase reporter, luminescence | inhibition, % at 6.25 µM;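 active = mean inhibition above about 25%, limit read from the data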
* = called active by the depositor; x = no result given. A selection: hits, their analogues and other compounds. The true share with any hit is near 1.1%.

SMILES	Gli-Sufu block	Shn3 3UTR inh	NR5A2 inv ag	SRC3 inh	SRC1 inh	SRC2 inh	Gli antag conf	Gli cytotox	Wnt3a counter
O=C(CN1C(=O)COc2ccc(S(=O)(=O)N3CCCCC3)cc21)NCc1ccc(Cl)cc1	59*	-7	-15	-10	15	-3	8	25*	-29
O=C(CCCC1=NS(=O)(=O)c2ccccc2N1)N1CCN(c2ccccc2Cl)CC1	x	x	x	x	x	9	x	x	x
O=C1C=C(N2CCOCC2)c2cccc3cccc1c23	x	3	20	-13	-14	-6	x	x	x
Fc1ccccc1COc1cccc(/C=N/n2cnnc2)c1	-8	21	-82	-18	-15	-8	x	x	x
COc1ccc(C2NN=C(c3c[nH]c4ccccc34)C2O)cc1 (stereo unspecified)	-20	-15	-78	-33	-15	-22	x	x	x
O=C(C[C@@H]1C/C=C\C[C@@H](NC(=O)OCC2c3ccccc3-c3ccccc32)C(=O)OC[C@@H](Cc2ccccc2)NC1=O)NCCO	54	58	-12	1	7	6	62*	28*	-69
CCn1c(/C=C/Nc2ccccc2)[n+](CC)c2ccc(Cl)cc21	52	46	5	-4	9	5	43	25	-33
C[C@@H](N)P(=O)(O)C[C@H](Cc1ccccc1)C(=O)O	x	x	x	x	x	11	x	x	x
COc1ccc(OC)c(CN2CCC(Cc3ccccc3)CC2)c1	25	21	-1	11	-2	11	x	x	x
Cc1oc(-c2ccccc2)cc1C(N)=O	100*	x	-28	2	-6	-7	8	9	-20
COC(=O)CCC(=O)N(C)CC1CCCN(CCc2cccc(C(F)(F)F)c2)C1 (stereo unspecified)	56*	-1	-21	7	-25	0	17	7	-23
CCOC(=O)[C@]12CCCC=C1N(Cc1ccc(OC)cc1)C(=O)[C@@H]2CC(=O)NCCc1ccccc1OC	x	x	x	x	x	5	x	x	x
O=C(CCCN1C(=O)/C(=C/c2cccs2)SC1=S)NNC(=O)c1cccnc1	-2	4	15	11	5	27	x	x	x
COc1ccc(C2CC(c3ccco3)n3ncnc3N2)cc1 (stereo unspecified)	57*	6	-4	12	10	-19	10	15	-3
CNC(=S)/N=C/NOCc1ccc(Cl)cc1Cl	52	69	8	12	2	23	30	-9	-9
Oc1c(CNc2ccccc2)cc(COCc2ccccc2)c2cccnc12	3	39	7	-1	10	1	x	x	x
CCN1CCN(C(=O)/C=C/c2ccc(OC)cc2)CC1	60*	0	2	-4	-38	7	28	27*	-4
c1ccc(Cn2ccc3ccc(-c4ccc5ccn(Cc6cccc(Oc7ccccc7)c6)c5c4)cc32)cc1	x	x	x	x	x	9	x	x	x
O=C(Nc1c(-c2ccc(C(F)(F)F)cc2)nc2ncccn12)C1CC1	x	x	x	x	x	-10	x	x	x
CCn1c(=NC(=O)CS(=O)(=O)c2ccccc2)sc2cccc(OC)c21	67*	87*	-26	2	-17	13	67*	22	12
O=C(N[C@H]1C/C=C\C[C@@H](CC(=O)N(CCO)Cc2ccccc2)C(=O)NC[C@H](c2ccccc2)OC1=O)OCC1c2ccccc2-c2ccccc21	59*	-6	-30	-18	-11	2	59*	16	34*
O=C(O)c1ccc(N/N=C/c2ccc(C(F)(F)F)cc2)cc1	-117	21	-28	31	-12	14	x	x	x
CCN(CC)CCNc1ccc(C)c2sc3ccc(O)cc3c(=O)c12	67*	30	39	64*	63*	-27	69*	12	-45
